Laboratory results: the supplement of paper PMC9844399
Counter-ions that a name gives are not always drawn.

Tested on: HeLa
Assay: nuclear count per well, robust Z-score vs DMSO; higher = more cells (less toxicity)
Conditions: 10 µM; 6 h
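Throughout, for MALAT1 nuclear FISH intensity, robust Z-score vs DMSO: High-content confocal imaging of branched-DNA amplified FISH in 384-well plates, Hoechst-defined nuclei, score is well value minus plate DMSO median over DMSO robust SD, four wells per compound.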
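Throughout, for nuclear count per well, robust Z-score vs DMSO: Hoechst-stained nuclei counted by automated confocal imaging of four fields per well in 384-well plates, with the robust Z-score based on the per-plate DMSO median and robust SD.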

Structure (SMILES)	nuclear count per well
Cc1c(C(=O)c2cccc3ccccc23)c2cccc3c2n1[C@H](CN1CCOCC1)CO3 [WIN 55,212-2 mesylate]	0.0402
C/C=C/[C@H]1O[C@@](O)([C@@H](C)[C@H](O)[C@H](C)[C@H]2OC(=O)/C(OC)=C/C(C)=C/[C@@H](C)[C@@H](O)[C@@H](CC)[C@@H](O)[C@H](C)C/C(C)=C/C=C/[C@@H]2OC)C[C@@H](O[C@H]2C[C@@H](O)[C@H](OC(N)=O)[C@@H](C)O2)[C@@H]1C [Concanamycin A]	0.662
CC[C@@H]1/C=C/C=C/C[C@H](C)[C@H](O)[C@](C)(O)C(=O)[C@H](C)[C@@H](O)[C@H](C)C(=O)[C@H](C)[C@@H](O)[C@H](C)/C=C/C(=O)O[C@H]2[C@@H](C)[C@@H](CC1)O[C@@]1(CC[C@@H](C)[C@@H](C[C@H](C)O)O1)[C@@H]2C [Oligomycin A]	0.149
CCCCC/C=C\C[C@@H](/C=C/C=C\C/C=C\CCCC(=O)O)OO	0.706
c1ccc2c(c1)[I+]c1ccccc1-2 [Diphenyleneiodonium]	-2.32
CC[C@@H](CO)NC(=O)[C@@H]1C=C2c3cccc4[nH]cc(c34)C[C@H]2N(C)C1 [Methylergonovine Maleate]	-0.258
O=c1[nH]c2ccccc2n1C1CCN(CCCC(c2ccc(F)cc2)c2ccc(F)cc2)CC1 [Pimozide]	0.329
N#CC(C#N)=Cc1cc(O)c(O)c([N+](=O)[O-])c1	0.498
CC(=O)C1=C(O)[C@@H]2[C@H]3c4c[nH]c5cccc(c45)C[C@H]3C(C)(C)N2C1=O [Cyclopiazonic acid]	-0.298
COC[C@@H](NC(C)=O)C(=O)NCc1ccccc1 [Lacosamide]	-0.46
N#CC(C#N)=Cc1ccc(O)cc1 [Tyrphostin-8]	1.34

Tested on: HeLa
Assay: MALAT1 nuclear FISH intensity, robust Z-score vs DMSO; higher = more nuclear MALAT1 lncRNA, active = -3 or less
Conditions: 10 µM; 6 h

Structure (SMILES)	MALAT1 nuclear FISH intensity
O=C1CN=C(c2ccccc2Cl)c2cc([N+](=O)[O-])ccc2N1 [Clonazepam]	-1.1 (inactive)
CCCCC/C=C\CC1OC1CCCCCCCC(=O)O (stereo not given) [Leukotoxin A (9,10-EODE)]	-0.766 (inactive)
CC1(C)C(C=C(Cl)Cl)C1C(=O)OCc1cccc(Oc2ccccc2)c1 (stereo not given) [Permethrin]	1.51 (inactive)
CN1[C@@H]2CC[C@H]1C[C@@H](OC(=O)C(CO)c1ccccc1)C2 (stereo not given in full) [Atropine Sulfate Monohydrate]	-0.542 (inactive)
CC(C)[C@@H]1NC(=O)[C@H](C)OC(=O)[C@@H](C(C)C)NC(=O)[C@@H](C(C)C)OC(=O)[C@H](C(C)C)NC(=O)[C@H](C)OC(=O)[C@@H](C(C)C)NC(=O)[C@@H](C(C)C)OC(=O)[C@H](C(C)C)NC(=O)[C@H](C)OC(=O)[C@@H](C(C)C)NC(=O)[C@@H](C(C)C)OC1=O [Valinomycin]	-0.197 (inactive)
NCC1(CC(=O)O)CCCCC1 [Gabapentin]	0.161 (inactive)
CC(C)n1cc2c3c(cccc31)C1C[C@@H](C(=O)N[C@H]3CCC[C@H]3O)CN(C)[C@@H]1C2 (stereo not given in full)	-0.281 (inactive)
CC(NC(C)(C)C)C(=O)c1cccc(Cl)c1 (stereo not given)	-0.773 (inactive)
COC(=O)[C@@H]1C[C@H](OC(C)=O)C(=O)[C@H]2[C@@]1(C)CC[C@H]1C(=O)O[C@H](c3ccoc3)C[C@]21C [Salvinorin A]	0.645 (inactive)
C[C@H]1C(=O)O[C@@H]2CCN3CC=C(COC(=O)[C@](C)(O)[C@]1(C)O)[C@H]23 [Monocrotaline]	-0.947 (inactive)
COc1cc2c(c3oc(=O)c4c(c13)CCC4=O)[C@@H]1CCO[C@@H]1O2 [Aflatoxin B2]	-0.429 (inactive)
COC[C@H]1OC(=O)c2coc3c2[C@@]1(C)C1=C(C3=O)[C@@H]2CCC(=O)[C@@]2(C)C[C@H]1OC(C)=O [Wortmannin]	-1.8 (inactive)
O=C1CSC(c2ccccc2Cl)c2cc(Cl)ccc2N1 (stereo not given)	-1.48 (inactive)
CCOC(=O)CN1C(=O)CC(C[C@@H](O)C2C[C@@H](C)C[C@H](C)C2=O)CC1=O (stereo not given in full) [Cycloheximide-N-ethylethanoate]	-0.0786 (inactive)
CCCC[C@H]1C(=O)O[C@H](C)[C@H](NC(=O)c2cccc(NC=O)c2OC)C(=O)O[C@@H](C)[C@@H]1OC(=O)CC(C)C [2-methoxyantimycin A3]	0.515 (inactive)
COC(=O)[C@@]1(O)C[C@H]2O[C@]1(C)n1c3ccccc3c3c4c(c5c6ccccc6n2c5c31)C(=O)NC4	0.291 (inactive)
C[C@H](CCC(=O)O)C[C@H](C)C[C@H](C)C(=O)/C=C(\O)[C@H](C)C[C@H](C)C/C=C/[C@@H](C)[C@@H](O)[C@@H](C)[C@@H](O)C[C@@H]1CC[C@@](C)([C@H]2CC[C@@](C)([C@@H](C)O)O2)O1 [Ionomycin, Free Acid, Streptomyces conglobatus]	-1.3 (inactive)
NC1CCc2cc(O)c(O)cc2C1 (stereo not given)	-1.61 (inactive)
CO[C@H](C/C=C\C=C\CC/C=C/C[C@H](C)/C=C/C(=C\C(=O)O)CC(=O)O)/C(C)=C\C=C(/C)C(=O)O [Bongkrekic acid]	1.49 (inactive)
CC(C)N(CCC(C(N)=O)(c1ccccc1)c1ccccn1)C(C)C (stereo not given) [Disopyramide]	-1.18 (inactive)

Structure (SMILES)	MALAT1 nuclear FISH intensity
COc1cc2c(c(OC)c1OC)-c1ccc(OC)c(=O)cc1[C@@H](NC(C)=O)CC2 [Colchicine]	0.701 (inactive)
C=CCN1CC[C@]23c4c5ccc(O)c4O[C@H]2C(=O)CC[C@@]3(O)[C@H]1C5	-0.842 (inactive)
CN1CCN(C(=O)O[C@H]2c3nccnc3C(=O)N2c2ccc(Cl)cn2)CC1 [Eszopiclone]	0.635 (inactive)
O=C(NCCN1CCC2(CC1)C(=O)NCN2c1cccc(F)c1)c1ccc(F)c(F)c1 [ML 298 hydrochloride]	-1.07 (inactive)
CO/C1=C\C(C)=C\[C@@H](C)[C@@H](O)[C@@H](C)C/C(C)=C/C=C/[C@H](OC)[C@@H]([C@@H](C)[C@@H](O)[C@H](C)[C@@]2(O)C[C@@H](O)[C@H](C)[C@@H](C(C)C)O2)OC1=O [Bafilomycin A1]	-1.34 (inactive)
CCCCCCCCCCCCCC(=O)O[C@@H]1[C@@H](C)[C@@]2(O)[C@@H](C=C(CO)C[C@]3(O)C(=O)C(C)=C[C@@H]23)[C@@H]2C(C)(C)[C@]12OC(C)=O [Phorbol 12-myristate 13-acetate]	1.8 (inactive)
CC(C)NCC(O)c1ccc(N)c(C#N)c1 (stereo not given) [Cimaterol]	-0.435 (inactive)
COC1=CC(=O)O[C@@H](CCc2ccc3c(c2)OCO3)C1 [Dihydromethylsticin]	-1.34 (inactive)
Cc1c(C(=O)c2cccc3ccccc23)c2cccc3c2n1[C@H](CN1CCOCC1)CO3 [WIN 55,212-2 mesylate]	-0.777 (inactive)
C/C=C/[C@H]1O[C@@](O)([C@@H](C)[C@H](O)[C@H](C)[C@H]2OC(=O)/C(OC)=C/C(C)=C/[C@@H](C)[C@@H](O)[C@@H](CC)[C@@H](O)[C@H](C)C/C(C)=C/C=C/[C@@H]2OC)C[C@@H](O[C@H]2C[C@@H](O)[C@H](OC(N)=O)[C@@H](C)O2)[C@@H]1C [Concanamycin A]	-0.0392 (inactive)
CC[C@@H]1/C=C/C=C/C[C@H](C)[C@H](O)[C@](C)(O)C(=O)[C@H](C)[C@@H](O)[C@H](C)C(=O)[C@H](C)[C@@H](O)[C@H](C)/C=C/C(=O)O[C@H]2[C@@H](C)[C@@H](CC1)O[C@@]1(CC[C@@H](C)[C@@H](C[C@H](C)O)O1)[C@@H]2C [Oligomycin A]	-1.38 (inactive)
CCCCC/C=C\C[C@@H](/C=C/C=C\C/C=C\CCCC(=O)O)OO	0.224 (inactive)
c1ccc2c(c1)[I+]c1ccccc1-2 [Diphenyleneiodonium]	-4.24 (active)
CC[C@@H](CO)NC(=O)[C@@H]1C=C2c3cccc4[nH]cc(c34)C[C@H]2N(C)C1 [Methylergonovine Maleate]	0.0357 (inactive)
O=c1[nH]c2ccccc2n1C1CCN(CCCC(c2ccc(F)cc2)c2ccc(F)cc2)CC1 [Pimozide]	-0.534 (inactive)
N#CC(C#N)=Cc1cc(O)c(O)c([N+](=O)[O-])c1	-0.588 (inactive)
CC(=O)C1=C(O)[C@@H]2[C@H]3c4c[nH]c5cccc(c45)C[C@H]3C(C)(C)N2C1=O [Cyclopiazonic acid]	1.94 (inactive)
COC[C@@H](NC(C)=O)C(=O)NCc1ccccc1 [Lacosamide]	0.22 (inactive)
N#CC(C#N)=Cc1ccc(O)cc1 [Tyrphostin-8]	-0.39 (inactive)
